40 molecules from PubChem BioAssay (NCI) can be followed below.

Structures are written as SMILES. This is part of a sample that, as a whole, favours compounds with a hit. Of some 83,000 tested, about 20% had one in any assay.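 Step 1: grow cells in 96-well plates. Step 2: add test compound at a single concentration. Step 3: incubate 48 h. Step 4: record percent growth.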 Values without a mark were called inactive. The source made the active and inactive calls.

The assay concerns KM12 colon. The assay can be described thus: NCI-60 one-dose screen, 48 h (100 = growth as untreated, 0 = no growth, -100 = all killed). To be noted: 10 µM unless noted. The method, then:
Growth inhibition of the KM12 human tumor cell line is measured as a screen for anti-cancer activity. Cells are grown in 96 well plates and exposed to the test compound for 48 hours. Compounds are tested at a single concentration, which is 10^-5 M for most compounds. The reported endpoint is percent growth (GI% or GIPRCNT), where numbers from 0 - 100% represent growth inhibition, and numbers from -100% - 0 represent cell death. For example, a value of 40 represents 60% growth inhibition. A value of 0 means no net growth occurred over the course of the experiment. A value of -40 indicates 40% of cells at the beginning of the experiment died by the end of the experiment. A value of -100 means all cells are dead at the end of the experiment.
NCI-60 Human Tumor Cell Lines Screen was performed using the standard one-dose NCI protocol, which is described in more detail at https://dtp.cancer.gov/discovery_development/nci-60/default.htm.
Compounds with GIPRCNT values below 10 were considered active. Activity score was based on GIPRCNT using the following formula: […]
Score is 0 for GIPRCNT values of 100 or above, 50 for GIPRCNT values of 0, and 100 for GIPRCNT values of -100.
As to `COc1cc(C2CC(c3ccc(Nc4ccnc5cc(Cl)ccc45)cc3)=NN2C=O)cc(OC)c1OC` (stereo not given), the growth is 68%. For the molecule `N#Cc1c2c(nn(-c3ccccc3)c1=O)C(O)=C([N+](=O)[O-])C(c1ccccc1)C2` (stereo not given), the growth was 35.7%.

Regarding `C[C@H]1[C@H]2[C@H]3CC[C@@H]4[C@@]5(C)C/C(=C/c6ccco6)C(=O)C(C)(C)[C@@H]5CC[C@@]4(C)[C@]3(C)CC[C@]23CO[C@]1(C)[C@@H](C(=O)/C=C\c1ccco1)C3`, the growth is 99.8%. As for `Cc1cc(=O)[nH]c(N=Nc2c(O)[nH]c3ccccc23)n1`, the growth was 108%.

On to `CC1=C(SCCC(=O)OC(C[Se]C2=C(C)C(=O)c3ccccc3C2=O)C(=O)NCCCCCC(=O)OCc2ccccc2)C(=O)c2ccccc2C1=O` (stereo not given), for which the growth is 19.8%. For `Cc1ccc(NS(=O)(=O)c2ccc3c(c2)C2OCCC2C(c2ccc(C(=O)C(C)C)cc2)N3)cc1C` (stereo not given), the growth was 36.5%. Turning to `COc1cccc(-c2nn(-c3ccccc3)cc2-c2ccnc(NCCNC(=O)Nc3ccccc3)c2)c1`, the growth was 37.6%. Take `Cc1cc(NCc2cc(Nc3ccnc4cc(Cl)ccc34)ccc2F)nc(N2CCN(C)CC2)n1`: the growth is 14.4%.

As to `N#Cc1c(N)nn(C(=O)c2ccc(NC(=O)c3ccccn3)cc2)c1-c1ccc(Cl)cc1`, the growth is -26.3% (active). On to `CC(CN1CCCCC1)C(=O)c1ccccc1` (stereo not given), for which the growth is 105%.

In the case of `COc1ccc(C(=O)Nn2c(NCC(=O)N3c4ccccc4Sc4ccccc43)nnc2-c2ccc(O)cc2)cc1`, the growth is 109%. The value for `Cc1cc(/C=C\c2ccc3ccccc3[n+]2C)c(O)c2ncccc12` was 13.7%; that for `Cc1cc(NCCCCNc2ccnc3cc(Cl)ccc23)nc(Nc2ccc(C(=O)N3CCCCC3)cc2)n1` was 25.8%; that for `O=C(O)C1CCC(=O)N1C(=O)OCc1ccccc1` (stereo not given) was 115%. `O=C(Nc1ccccc1Cl)Oc1ccc(-c2ccccc2)cc1`: the growth is 120%. In the case of `COC(=O)c1c2c(c[n+]([O-])c1C)C(=O)C=CC2=O`, the growth was 98.7%. For `O=S(=O)(NCCCNc1cc(-c2c(-c3cccc(O)c3)nc3sccn23)ccn1)c1cccc(Cl)c1`, the growth was 32.4%. Consider `COc1ccccc1N1C(=O)/C(=C/C2=Cc3ccccc3OC2)SC1=S`, for which the growth was 99.6%. Consider `Nc1ccc2c(c1)c(N)nn2C(=O)Nc1ccc(Cc2ccccc2)cc1`, for which the growth is 65.3%. In the case of `Cc1ccc(-c2cc3c(cc2O)C2CCCCC2(N2CCOCC2)O3)cc1` (stereo not given), the growth is 109%. With `CC1CC2Oc3ccc(Cl)cc3C(=O)N2O1` (stereo not given), the growth was 107%.

On to `Fc1c[c-]c(-c2ccccn2)c(F)c1.[CH3-].[Pt+2].c1ccc(P(C[PH+](c2ccccc2)c2ccccc2)c2ccccc2)cc1`, for which the growth is -40.6% (active). For the molecule `Cn1c(=O)c2c(nc(Cl)n2CCl)n(C)c1=O`, the growth was 116%. `CNc1ccc(NC)c2c1C(=O)c1ccccc1C2=O`: the growth is 64.4%. On to `C=CCNc1nc(NN2C(=O)c3cccc4cccc(c34)C2=O)nc(-n2cnc3ccccc32)n1`, for which the growth is 18.6%.

For `O=c1c2cc(F)ccc2sc2c(Nc3cccnc3)nc3ccccc3c12`, the growth was 89.2%. As for `CCCCn1c(=O)c2c(nc(NCCc3ccc(O)c(O)c3)n2CCC)n(CCCC)c1=O`, the growth was 61.3%. As to `CNC(=O)c1cc(Oc2ccc3nc(Nc4ccc(Cl)c(C(F)(F)F)c4)ccc3c2)ccn1`, the growth was 52.7%.

On to `c1csc(-c2c3ccc(=[N+]4CCCCC4)cc-3oc3cc(N4CCCCC4)ccc23)c1`, for which the growth is -92.9% (active). Turning to `NS(=O)(=O)c1cnccc1Oc1cccc2cccnc12`, the growth is 107%. Turning to `O=Cc1ccc(O)c2ncccc12`, the growth is 69.6%. Turning to `Cn1c2c(c3ccc(Cl)c(Cl)c31)C(C#N)C1(CCNCC1)NC2=O` (stereo not given), the growth was 31.7%. With `Cc1ccc(-n2nc3c(c(C#N)c2=O)CC(c2ccccc2Cl)C([N+](=O)[O-])=C3O)cc1` (stereo not given), the growth is 106%.

For `CN(C)CC1C(=O)O[C@H]2[C@H]1CC/C(COC(=O)c1cc3ccccc3[nH]1)=C\CC[C@@]1(C)O[C@@H]21` (stereo not given in full), the growth is 6.93% (active). For `CC(=O)c1nc(Nc2ccc(C)cc2)sc1C`, the growth is 98.6%. Consider `O=C(NCCc1ccc(O)c(O)c1)C12CC3CC(CC(C3)C1)C2`, for which the growth was 117%. In the case of `COc1cc(C2CC(=O)Nc3c2c(C)nn3-c2nc3ccccc3[nH]2)cc2c1OCC(=O)N2` (stereo not given), the growth was 70.8%.

Take `O=C(O)CN1C(=O)CCC1=O`: the growth was 104%. Then `CCN(CC)S(=O)(=O)c1cccc(-c2ccc3c(NC(=O)C4CC4)n[nH]c3c2)c1`, with 12.6% [6.25 µM]; and `O=C(/C=C/c1c(Cl)nc2sccn12)c1ccc(F)c(F)c1`, with 83%.
